# Assay outcomes: PubChem, National Center for Advancing Translational Sciences (NCATS)
# Hits are enriched below; roughly 11% of the tested compounds scored in any of these assays.
# PNC assembly inh: inhibitors of perinucleolar compartment assembly; 140,000 tested, 3.1% active; PC3M PTB-GFP, PNC prevalence imaging, 16 h; active compounds read low; activity change (PNC), negative = inhibition, % at 10 µM;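 active = readout at or below -70, meaning at least 70% loss of cells showing the perinucleolar compartment, a nuclear body marking cancer cells; inconclusive = readout between -30 and a set limit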;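 also: plate controls were DMSO wells for no effect and camptothecin positive control wells for full effect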
#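 Read-out is percentage of cells bearing a perinucleolar compartment, from automated 20x imaging of fixed, Hoechst-stained PC3M PTB-GFP cells. Cells were seeded 4 h, then exposed 16 h to compound (23 nl of library stock) in duplicate plates.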
# HPGD inh: blocks human HPGD enzyme activity; P15428; purified HPGD, NADH fluorescence kinetic, PGE2 substrate; Potency, µM, for the others: at the highest dose activity change, negative = inhibition, actives largely listed as inhibitors; 150,000 tested, 4.3% active; AID 894; also: potency is read from the fitted curve at half-maximal effect
# Target sequence (P15428 whole entry, looked up): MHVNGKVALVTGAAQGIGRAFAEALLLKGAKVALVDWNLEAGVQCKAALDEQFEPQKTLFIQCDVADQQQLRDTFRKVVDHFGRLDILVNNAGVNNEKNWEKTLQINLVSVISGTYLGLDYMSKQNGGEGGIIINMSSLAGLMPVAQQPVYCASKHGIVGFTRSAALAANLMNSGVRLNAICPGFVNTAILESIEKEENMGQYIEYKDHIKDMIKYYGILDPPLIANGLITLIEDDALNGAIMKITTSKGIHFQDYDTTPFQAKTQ
#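 NADH formation kinetics: reaction with 30 uM PGE2 and 1 mM NAD+ (final), 20 nM enzyme, Tris-HCl pH 8 with Tween 20, after 15 min compound preincubation at room temperature. Fluorescence change, last versus first of five reads.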
# ALDH1A1 inh: inhibitors of human aldehyde dehydrogenase 1A1; P00352; Purified ALDH1A1, NADH fluorescence, propionaldehyde substrate; Potency, µM (top dose mostly 75.3 µM), without a hit: top-dose activity, negative = inhibition, hits mostly inhibitors; 220,000 tested, 7.3% active; AID 1030;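 also: potency is read from the fitted curve at half-maximal effect; plate controls were no enzyme wells and a reference inhibitor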
# Starred values were filed as active, the others as inactive; ? = inconclusive; / = no result shown; [ ] = dose if it differs, or a comment. Unless noted, calls follow the shape of the dose curve; as a rule, active = well fitted inhibition curve with a large enough effect (not every such curve was filed as active); inconclusive = small, poorly fitted or top-dose-only effect, or another doubt; inactive = no such curve, though single readings can be large or run the other way. Unless noted, % is scaled to controls: 0 for no effect and ±100 for the full control effect.
SMILES,PNC assembly inh,HPGD inh,ALDH1A1 inh
CC(C)Oc1ccc(C(=O)Nc2cccc3cccnc23)cc1,/,/,-0.8%
CCc1c(C(=O)N2CCN(c3ccccc3F)CC2)[nH]c(C)c1C(C)=O,3.6,-18.3%,11.1%
O=C(c1ccc(Br)s1)N1CCCC1,?,14.1µM*,-12.7%
COC(=O)N(/C=C/c1ccc(OC)cc1)CCc1ccc(OC)c(OC)c1,/,/,1.3%[13.5 µM]
O=C(CC1NCCNC1=O)Nc1ccc(Cl)c(Cl)c1 (stereo unspecified),38.5,-4.7%,-7.6%
CC(C)NC(=S)N(CCc1ccncc1)C(C)C,/,/,3.7%
O=C(COc1ccc(S(=O)(=O)N2CCCC2)cc1Cl)NCc1ccco1,6.9,-5.2%,?
O=[N+]([O-])c1cc(/C=N\Nc2nccs2)ccc1O,-11.1,8.91µM*,?
COCCNc1ccc([N+](=O)[O-])cc1C(=O)Nc1cccc(C)n1,/,/,-12.4%
Nc1ccc(N2CCCCC2)cc1N1CCCCC1,-4.2,-0.7%,3.98µM*
CS(=O)(=O)N(CC(=O)Nc1ccc(F)c(F)c1)c1cccc([N+](=O)[O-])c1,?,-4.5%,19.5%
CC1=C(/C=C/C(C)=C/C=C/C(C)=C\CO)C(C)(C)CCC1,/,/,25.1µM*
COC(=O)CNC(=O)c1cccc(F)c1,?,-8.5%,24.6%
C#Cc1ccc(C(=O)Nc2cc(C(N)=O)ccc2N2CCOCC2)cc1,34.1,-22.8%,?
O=C(CCCNC(=O)/C(=C\c1ccc(F)cc1)NC(=O)c1ccccc1)OCc1ccccc1,74.8,-1.2%,-9.1%
O=C(Cc1cccc(C(F)(F)F)c1)NCc1cccc(Cl)c1,?,-26.5%,-1.0%
CCOC(=O)NC(=O)C(=CNc1ccccc1C)C(=O)NC(=O)OCC,-25.8,-7.7%,4.0%
O=c1ccc(C(F)(F)F)cn1Cc1cc(=O)n2cc(Br)ccc2n1,/,/,-3.9%
COc1cc(/C=N\NC(=O)C2CC3C=CC2C3)ccc1O (stereo unspecified),?,-16.7%,4.6%
Cc1ccc(NC(=O)CNc2cccc(C)c2C)c(C)c1,-17.3,31.6µM*,8.91µM*
Cc1cc(C)n(-c2cc(N3CCN(C(=O)c4ccc(C(C)(C)C)cc4)CC3)ccc2[N+](=O)[O-])n1,1.0,-16.7%,?
CCOc1ccccc1NC(=O)COC(=O)CSc1ccc(Cl)cc1,-17.5,-7.4%,-3.1%
Cc1ccc(C(=O)NCc2nnc(SCC(=O)Nc3sc4c(c3C#N)CCCC4)n2C)cc1,-6.4,-32.8%,14.1µM*
CCOc1ccc2nc(NC(=O)CN3CCC(n4nnc5cc(F)ccc54)CC3)sc2c1,-27.1,-19.5%,-3.0%
Cc1cc(C)cc(OCc2nnc(SCC(=O)OC(C)C)o2)c1,11.3,-21.8%,-2.9%
SMILES,PNC assembly inh,HPGD inh,ALDH1A1 inh
Cc1cccc(NC(=O)COC(=O)CCc2ccc(S(=O)(=O)N3CCOCC3)cc2)c1C,/,/,3.55µM*
Cc1ccc(Cl)cc1Nc1nc(-c2sc(NC(=O)c3ccccc3)nc2C)cs1,-14.1,?,20µM*
O=C(c1ccccc1F)N1CCN(c2ncccn2)CC1,126.2,-13.9%,?
COc1cc(/C=N/NC(=O)c2sc(N)c(C#N)c2C)cc(Br)c1O,-2.5,-20.2%,12.6µM*
COCC(=O)N1CCC[C@@]2(CCN(Cc3ccccc3)C2)C1,/,-4.8%,-4.4%
CCOc1ccc(NC(=O)CN(c2ccc(OC)cc2)S(C)(=O)=O)cc1,?,-16.2%,?
Cc1nnc(SCCn2c(Br)nc3c2c(=O)[nH]c(=O)n3C)s1,-26.7,-13.7%,7.94µM*
CSc1nc2ccc(S(=O)(=O)N3CCCCC3)cc2s1,-19.2,-0.6%,8.9%
O=C(CC1NCCNC1=O)Nc1ccc2c(c1)OCO2 (stereo unspecified),-90.7*,-8.4%,-4.4%
CCOC(=O)Cn1nnnc1C(CC)N(Cc1cc2c(C)cc(C)cc2[nH]c1=O)C1CCCC1 (stereo unspecified),?,-6.7%,17.8µM*
C=CCn1c(=O)/c(=C/c2ccc(C)o2)s/c1=C(/C#N)C(=O)c1ccccc1,2.6,-12.5%,0.708µM*
O=C(CCN1CCN(c2ccccc2)CC1)N/N=C/c1ccccc1O,/,/,1.1%
CC(=O)C1=C(O)C(=O)N(Cc2ccco2)C1c1ccccc1 (stereo unspecified),25.7,-28.5%,0.1%
CCOC(=O)c1cc2c(ccn2C)n1CC(=O)N(CC)CC,/,/,-1.5%
COc1ccc(/C=C/C(=O)NC(=S)Nc2cc([N+](=O)[O-])ccc2O)cc1OC,/,/,-3.9%
CS(=O)(=O)N1CCN(c2ccc([N+](=O)[O-])c(N3CCOCC3)c2)CC1,2.4,-11.8%,-10.5%
O=C1c2cccnc2C(Nc2ccccc2)N1Cc1ccco1 (stereo unspecified),48.6,?,22.4µM*
O=C(NC1CCCCC1)c1nn2c(C(F)(F)F)cc(-c3ccco3)nc2c1Br,-24.4,-11.9%,22.4µM*
CC(=O)OC1c2ccccc2C(=O)N1Cc1ccccc1Cl (stereo unspecified),-15.0,17.8µM*,?
Cc1ccc(OCC(=O)N2CCc3ccccc3C2)c([N+](=O)[O-])n1,/,/,10.2%
CCOc1ccc(/C=N/NC(=O)c2[nH]ncc2Br)c(O)c1,/,/,10.6%
COc1cc(C(=O)O)ccc1O,12.4,-7.3%,5.2%
Cc1ccc(N2C(=O)CC(Sc3ccccc3C(=O)O)C2=O)cc1 (stereo unspecified),17.1,-6.3%,0.708µM*
O=C1CC(SCc2nc3ccccc3[nH]2)C(=O)N1c1ccc(F)cc1 (stereo unspecified),?,-12.4%,28.2µM*
CCc1cccc2c(C(=S)N3CCCC3)c[nH]c12,/,/,-9.0%
SMILES,PNC assembly inh,HPGD inh,ALDH1A1 inh
CC1CCN(C(=O)CSc2nnc(Cc3cc(=O)[nH]c(=O)[nH]3)n2-c2ccc(Cl)cc2)CC1,-5.5,1.0%,?
CCOC(=O)CNC(=O)Nc1cc(C(C)(C)C)nn1-c1ccccc1,-0.4,-4.9%,7.2%
O=C(C1CCC(CNc2c(N3CCCCC3)c(=O)c2=O)CC1)N1CCN(C2CCCCC2)CC1 (stereo unspecified),/,/,-2.6%
CCCc1nc2oc(C(=O)c3ccccc3)c(N)c2c2c1COC(C)(C)C2,?,-15.8%,10µM*
Cc1ccc(NC(=O)CCC(=O)OCC(=O)c2ccc(Oc3ccc([N+](=O)[O-])cc3)cc2)c(C)c1,-23.8,-5.4%,22.4µM*
CC1CCN(C(=O)c2cc(N3C(=O)C4C5CCC(C5)C4C3=O)ccc2Cl)CC1 (stereo unspecified),/,/,-0.2%
CCOCC(=O)N1CCN(c2cccc(Cl)c2)CC1,/,/,3.16µM*
CCCCC(CC)COC(=O)c1ccccc1C(=O)O (stereo unspecified),/,0.9%,6.2%
CCOC(=O)c1c(C)nc2sc3c(c2c1-c1ccc(OC)cc1)NC(c1ccccc1)NC3=O (stereo unspecified),-83.2*,120.8%,?
C(=N\n1c2ccccc2c2ccccc21)/c1ccccc1,4.6,-18.6%,1.5%
Cc1noc(C)c1CSc1ncnc2sc3c(c12)CCCCC3,?,?,28.2µM*
COc1ccc(C(=O)Nc2cc(C(F)(F)F)ccc2-n2cnc3ccccc32)cc1,?,-2.1%,?
CN1CCN(C(=S)NCCc2ccccc2)CC1,-81.6*,-8.5%,?
Cc1oc2cc3c(C(=O)N4CCCCC4)c(C)oc3cc2c1C(=O)N1CCCCC1,-5.9,4.47µM*,?
O=C1[C@H]2[C@H]3[C@H](O)[C@H](O)C/C(=N/OCc4ccccc4)[C@@H]3CC[C@@H]2C(=O)N1C[C@@H]1CCCO1,/,/,23.9%[13.5 µM]
O=C(NC1(C(F)(F)F)N=C2SCCN2C1=O)c1cccnc1 (stereo unspecified),31.0,-9.0%,6.6%
NNS(=O)(=O)c1ccc(Cc2ncc(C(F)(F)F)cc2Cl)s1,?,-12.1%,3.16µM*
N/C(=N\OC(=O)Cc1cccs1)c1ccc([N+](=O)[O-])cc1,22.4,-11.5%,-13.4%
